# In all, about 33,000 sequences were measured (“e-score”: median about -0.053, highest 2% from about 0.38 on). For the sample, the highest values were picked, then their nearest neighbours and some sequences at random.
# Biological target: T1, SIX1 homeodomain (reference allele) (human, UniProt Q15475 108-198)
# T1 sequence: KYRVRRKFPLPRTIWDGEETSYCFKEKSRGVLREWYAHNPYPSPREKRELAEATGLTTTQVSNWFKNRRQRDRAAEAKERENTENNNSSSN
# Experiment: universal protein binding microarray; Universal all-10-mer PBM (8x60K, AMADID 030236), 300 nM GST-tagged protein, Alexa Fluor 488 anti-GST; buffer, salt, pH and temperature not stated (as in Berger); high values mean tight binding
# Conditions: protein: ivt; tags: N-terminal GST; dsDNA, one strand shown
# How it was run: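 Homeodomains fused to GST were made by in vitro transcription/translation and measured by anti-GST western blot with a recombinant GST standard curve. At 300 nM final concentration, they were applied in duplicate to universal 'all 10-mer' protein binding microarrays (8×60K format).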
row,Sequence,binding signal [E-score]
1,CCAGATAC,0.409 ± 0.0168
2,AGGTGTTG,0.2361 ± 0.00141
3,CTTATATC,0.292 ± 0.0136
4,ACAGTATC,0.402 ± 0.0345
5,AATATCAC,0.38 ± 0.0781
6,ATCTCAGA,0.31 ± 0.0258
7,TATTGCGA,0.232 ± 0.0343
8,ATATGGAT,0.371 ± 0.00838
9,CTATTATC,0.189 ± 0.0626
10,GCATCTCA,0.186 ± 0.00338
11,AGGATCCA,0.346 ± 0.0238
12,GTGTATCA,0.4623 ± 0.00404
13,TACTGCAA,0.163 ± 0.0382
14,ACATCGCA,0.152 ± 0.012
15,CATATACG,0.24 ± 0.0369
16,ATGGATCC,0.362 ± 0.0547
17,CAGATAGC,0.171 ± 0.0462
18,AGTATGAT,0.2824 ± 0.000431
19,CTAGACAC,0.158 ± 0.012
20,ACCTATCC,0.262 ± 0.0365
21,ATACACAG,0.289 ± 0.0145
22,GATCTCCC,0.361 ± 0.00166
23,AGCGGATC,0.375 ± 0.0283
24,GGGATAAC,0.303 ± 0.0153
25,AACGTATA,0.167 ± 0.109
26,AGGATCAA,0.352 ± 0.036

row,Sequence,binding signal [E-score]
1,AATGGGAT,0.213 ± 0.0227
2,CTCAAGGA,0.164 ± 0.0491
3,ACTATCCC,0.294 ± 0.0143
4,CACACCCC,0.26 ± 0.0792
5,AACGATAG,0.175 ± 0.0167
6,TATCAGAA,0.354 ± 0.0409
7,AGTAGATA,0.334 ± 0.0532
8,ATCGGTCG,0.225 ± 0.0271
9,ATCCCTCG,0.337 ± 0.0323
10,AGCCTATC,0.192 ± 0.0162
11,GATCGGAC,0.248 ± 0.0437
12,GTATAAAA,0.246 ± 0.0491
13,ATCGTGCC,0.192 ± 0.00267
14,CAGTGTCA,0.249 ± 0.0216
15,CGGGATCC,0.393 ± 0.0513
16,GAATACCA,0.278 ± 0.0281
17,GTATCGAA,0.43 ± 0.00911
18,TATCCCGA,0.315 ± 0.0248
19,AACTGATA,0.409 ± 0.0324
20,CCGGTAGA,0.151 ± 0.0265
21,ATAGCTAT,0.27 ± 0.0878
22,ATAGGATG,0.211 ± 0.00535
23,GTGATACA,0.444 ± 0.0156
24,AGTATACG,0.26 ± 0.0621
25,TGATACAA,0.337 ± 0.0251
26,ACTAGATC,0.181 ± 0.003

row,Sequence,binding signal [E-score]
1,AGATCAAT,0.3827 ± 0.00302
2,ACACCCAA,0.331 ± 0.0548
3,AATCCCCC,0.261 ± 0.00738
4,GGTTGATA,0.384 ± 0.0228
5,GATCGAGA,0.295 ± 0.041
6,ACCTGAGA,0.158 ± 0.0127
7,TACGTATA,0.272 ± 0.0445
8,TAATATTA,0.161 ± 0.0729
9,CATATATC,0.341 ± 0.0628
10,ATCGGACA,0.237 ± 0.0182
11,ATCAGATG,0.319 ± 0.0136
12,CTGGATCA,0.326 ± 0.0378
13,ATACTTCC,0.241 ± 0.0829
14,AATCCGCT,0.191 ± 0.0498
15,CGTTGATA,0.334 ± 0.0658
16,GAGCCGGA,0.166 ± 0.0429
17,GGATAGTA,0.332 ± 0.00348
18,GATCGGCA,0.211 ± 0.0237
19,AAATACCC,0.2 ± 0.00818
20,GCATACCC,0.289 ± 0.0463
21,AGATTGAT,0.221 ± 0.0674
22,ACCCATAT,0.3794 ± 0.00238
23,CATCGATA,0.308 ± 0.015
24,GGTATTTA,0.191 ± 0.035
25,CAGCTATC,0.25 ± 0.0918
26,TATCTGCA,0.284 ± 0.0307

row,Sequence,binding signal [E-score]
1,ACGGTGAT,0.181 ± 0.00713
2,ACATATCC,0.381 ± 0.0241
3,CGATAACC,0.2329 ± 0.00167
4,ATCTCACC,0.335 ± 0.0374
5,CTATCACA,0.311 ± 0.0251
6,AAGGTATC,0.472 ± 0.0103
7,ACCGATCC,0.382 ± 0.0237
8,TAGGCGAA,0.164 ± 0.00529
9,CTGCGATC,0.322 ± 0.0185
10,CCGGGATC,0.375 ± 0.0348
11,CGCTATCC,0.339 ± 0.0225
12,AGTGATCG,0.25 ± 0.00845
13,GGATTATA,0.362 ± 0.0571
14,TACCCACA,0.196 ± 0.0401
15,ATACGAAG,0.199 ± 0.0115
16,GACGGATA,0.35 ± 0.0364
17,GACACGTA,0.211 ± 0.0335
18,ATCGGGGC,0.198 ± 0.0293
19,AATATATC,0.343 ± 0.0593
20,GGGTATTA,0.393 ± 0.0546
21,TCGGATCA,0.4385 ± 0.00286
22,CAGATATG,0.315 ± 0.0384
23,ATATAGCG,0.164 ± 0.0414
24,AAGATACC,0.426 ± 0.0219
25,CAGATATC,0.456 ± 0.0169
26,CTATCTGA,0.231 ± 0.0348

row,Sequence,binding signal [E-score]
1,GAATAATA,0.226 ± 0.111
2,GTATCGCA,0.431 ± 0.0148
3,ATACACAT,0.289 ± 0.00303
4,AGATCAGC,0.273 ± 0.00331
5,CCGTATAA,0.226 ± 0.0709
6,TCATCTCA,0.298 ± 0.0135
7,ATATCCTA,0.415 ± 0.027
8,TAACGATA,0.315 ± 0.0478
9,CCGATGAG,0.173 ± 0.0124
10,CCTTGATC,0.243 ± 0.0361
11,CATATCCC,0.352 ± 0.0303
12,ACATACCC,0.194 ± 0.0165
13,TATACCGA,0.339 ± 0.026
14,CAGATAGG,0.245 ± 0.0333
15,TACGATAA,0.175 ± 0.0264
16,GATCCATA,0.357 ± 0.0223
17,AACGATCA,0.2067 ± 0.00118
18,GATCCGCC,0.427 ± 0.0138
19,GATCCGAA,0.357 ± 0.0457
20,CGTATCTC,0.378 ± 0.00747
21,ATCGTAGG,0.16 ± 0.0377
22,CAACGATC,0.277 ± 0.0168
23,GGGCTCAC,0.268 ± 0.0467
24,TCGATCCA,0.152 ± 0.142
25,CATAATAC,0.34 ± 0.0222
26,ATACCAGG,0.3772 ± 0.00332

row,Sequence,binding signal [E-score]
1,CTACTGTA,0.165 ± 0.0781
2,ACCTGCTA,0.2283 ± 0.000693
3,GTATCTCA,0.392 ± 0.0267
4,CACAGATC,0.277 ± 0.0367
5,CAGACACC,0.291 ± 0.0577
6,CAGATACC,0.433 ± 0.00544
7,ATCATCCG,0.348 ± 0.0124
8,ATTGGATA,0.297 ± 0.05
9,AGTATCGA,0.418 ± 0.0178
10,AAGGGATT,0.188 ± 0.061
11,ATACAATG,0.248 ± 0.00431
12,CCAGATGA,0.203 ± 0.0127
13,CGTATCGC,0.453 ± 0.00646
14,CCGACAGA,0.195 ± 0.026
15,CCCACTGA,0.191 ± 0.0775
16,GATCCCTA,0.3831 ± 0.000778
17,CAGGATTA,0.213 ± 0.0434
18,ATACTTAG,0.205 ± 0.0528
19,CTATCGCA,0.186 ± 0.0165
20,AGGTATAC,0.4 ± 0.0358
21,AAGATATT,0.214 ± 0.124
22,CCCGGATC,0.45 ± 0.0283
23,ATCCGGTC,0.318 ± 0.00861
24,ACTACGAT,0.1669 ± 0.00123
25,ATACGGCC,0.344 ± 0.0108
26,AACACCCT,0.21 ± 0.0269

row,Sequence,binding signal [E-score]
1,TATATCAA,0.361 ± 0.0752
2,CAGATCAG,0.353 ± 0.0153
3,ATCACACA,0.266 ± 0.0227
4,AGCGATCC,0.356 ± 0.0223
5,AATACCAT,0.296 ± 0.0291
6,AGTATCCC,0.412 ± 0.00869
7,ATATCATC,0.46 ± 0.0219
8,ATACATTC,0.188 ± 0.0482
9,TACCTATA,0.289 ± 0.0262
10,GGGGATTA,0.302 ± 0.0187
11,GAATACGA,0.24 ± 0.0047
12,GCTTAATA,0.169 ± 0.0471
13,CCCGGAGA,0.169 ± 0.0421
14,TACTCACA,0.165 ± 0.0208
15,ATATATCA,0.4 ± 0.0452
16,ATCCCATC,0.297 ± 0.0291
17,AGGCGATA,0.357 ± 0.00753
18,CATACCGG,0.166 ± 0.0474
19,CGAATACG,0.2 ± 0.0406
20,TGAGATCA,0.33 ± 0.0117
21,CCCGTATA,0.29 ± 0.023
